# From PubChem BioAssay (NCATS)
# Inconclusive results are not listed. Where a call stands in place of a potency, no number is given. Calls of active or inactive are those of the source. Calls come from the whole dose curve; as a rule, active = well fitted curve in the direction sought with a large enough effect; inconclusive = small, poorly fitted or top-dose-only effect, or another doubt; inactive = no such curve, though single readings can be large; an effect the other way counts as inactive or inconclusive.
# Assays:
# [1] = qHTS to identify inhibitors of the type 1 interferon - major histocompatibility complex class I in skeletal muscle: primary screen against the NCATS LOPAC collection (AID 1347405);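 note: lytic HiBiT luminescence reporting HLA-B protein level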; note: potency is the fitted concentration of half-maximal effect
# Summary of the method: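 Immortalized human C25cl48 myoblasts with HiBiT knocked into endogenous HLA-B*08:01 were stimulated with 4.0 ng/ml IFN-beta and given compounds in a 7-point, 1:4.3 titration from 46 uM final; after 24 hrs, lytic HiBiT luminescence was read.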
# [2] = qHTS for inhibitors of adenylyl cyclases using a fission yeast platform: a pilot screen against the NCATS LOPAC library (AID 1347410)
# Summary of the method: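 S. pombe CHP2027 (AC9-GNAS-PDE4D2) carrying PKA-repressed fbp1-GFP, incubated 18 h at 30C in EMM with LOPAC compounds at up to 57 uM. GFP gain-of-signal read by laser scanning cytometry; DMSO negative control.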
# [3] = qHTS to identify inhibitors of the type 1 interferon - major histocompatibility complex class I in skeletal muscle: primary screen against the NCATS Pharmaceutical Collection (AID 1347407);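 note: luminescence of HiBiT knocked into endogenous HLA-B as interferon-induced MHC class I level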
# Summary of the method: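 Immortalized human myoblasts (C25cl48) with HiBiT knocked into endogenous HLA-B*08:01 were stimulated with 4.0 ng/ml IFN-beta and treated with compounds ([…] top 46 uM) for 24 hrs at 37 C. HiBiT lytic luminescence read.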
# [4] = target: Protein phosphatase 1D (Homo sapiens) (UniProt O15297); assay: RapidFire Mass Spectrometry qHTS Assay for Modulators of WT P53-Induced Phosphatase 1 (WIP1) (AID 1347424);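 note: amount of dephosphorylated VEPPL-S-QETFS peptide product formed by WIP1; series mostly up to about 63 µM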
# Sequence of Protein phosphatase 1D (Homo sapiens) (O15297 whole entry, looked up): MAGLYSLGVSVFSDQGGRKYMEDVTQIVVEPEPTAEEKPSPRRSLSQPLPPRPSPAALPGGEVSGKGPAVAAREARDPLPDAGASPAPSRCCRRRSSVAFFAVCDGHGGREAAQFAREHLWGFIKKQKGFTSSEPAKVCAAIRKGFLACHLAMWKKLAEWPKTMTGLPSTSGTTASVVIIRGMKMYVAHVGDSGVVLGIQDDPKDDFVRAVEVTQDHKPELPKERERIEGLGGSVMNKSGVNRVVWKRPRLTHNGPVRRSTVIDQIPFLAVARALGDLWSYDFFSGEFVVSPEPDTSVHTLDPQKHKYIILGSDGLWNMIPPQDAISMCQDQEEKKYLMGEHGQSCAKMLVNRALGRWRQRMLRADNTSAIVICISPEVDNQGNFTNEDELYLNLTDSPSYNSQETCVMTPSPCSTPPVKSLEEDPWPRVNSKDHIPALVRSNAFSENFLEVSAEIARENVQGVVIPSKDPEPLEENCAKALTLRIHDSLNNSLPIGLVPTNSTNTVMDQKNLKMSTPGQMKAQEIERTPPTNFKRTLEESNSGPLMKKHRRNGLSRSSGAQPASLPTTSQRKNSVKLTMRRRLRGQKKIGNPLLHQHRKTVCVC
# Summary of the method: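 10 nM WIP1 preincubated with compounds 1 hr at room temperature in pH 7.5 Tris buffer with 30 mM MgCl2, 1 mM TCEP; 2 uM VEPPL-pS-QETFS phosphopeptide for 5 min, formic acid quench; dephosphorylated product quantified by RapidFire MS against labelled standard.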
# [5] = Validation qHTS assay for inhibitors of Activation Induced Cytidine Deaminase (AID): UDG Counterscreen signal (AID 1347427)
# Summary of the method: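 Counterscreen read of UDG activity (2 U/mL, 4/3x) in the FRET deamination format with AID (1 uM, 4/3x), DJC20/DJC23 substrates (250 nM, 4x), 4 h at room temperature. NaOH stop, fluorescence at 560 ex/665 em.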
# [6] = qHTS for inhibitors of Wild type Zika virus screened against the NCATS CANVASS Library (AID 1347396);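 note: ATP luminescence of surviving cells so rescue from viral cell killing; series mostly up to about 46 µM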
# Summary of the method: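 Vero 766 cells, 1000/well, o/n attach; cpds pin-transferred (11-pt qHTS); WT Zika added; 72 h, 37C, 5% CO2; CellTiter Glo lumi. Uninfected + vehicle = 100% inhibition.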
# [7] = Viability qHTS for inhibitors of the SERCaMP assay screened against the NCATS CANVASS Library (AID 1347400); note: series mostly up to about 92 µM; nearly all actives have a fitted effect of over 70% in size
# Summary of the method: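 SH-SY5Y-GLuc SERCaMP MJH297-derived cells (1000 cells/well) were pre-incubated 4 h at 37C, then exposed to compounds for 48 h. Viability was read as CellTiter-Glo luminescence; bortezomib served as positive control.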
# [8] = Redox Reaction Profiling qHTS: Assay Interference Panel against the NCATS CANVASS Library (AID 1347401)
# Summary of the method: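 Compounds in 11-point series incubated with 5 uM resazurin and 200 uM DTT in 50 mM HEPES pH 7.3, 50 mM NaCl. Resorufin fluorescence (Ex 525/Em 598) read before and after 15 min in the dark.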
# [9] = target: Protein phosphatase 1D (Homo sapiens) (UniProt O15297); assay: Rhodamine-PBP qHTS Assay for Modulators of WT P53-Induced Phosphatase 1 (WIP1) (AID 1347425)
# Summary of the method: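 Read-out: Rhodamine-PBP fluorescence (ex 525/em 598 nm) for released Pi, read each minute for 11 min after adding 10 uM VEPPL-pS-QETFS; signal taken as f1 minus pre-substrate f0. Enzyme 5 nM WIP1 with 1 hr room-temperature compound preincubation.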
compound,measurement,setting,value
CN(CCCOc1ccc(Cc2ccccc2)cc1)CCC(=O)O,Potency,[1],inactive
same,outcome,[2],inactive
Nc1nc2ccc(Cl)cc2n2c(-c3ccccc3)nnc12,Potency,[1],inactive
same,outcome,[2],inactive
Fc1ccc2[nH]c(CN3CCN(c4ccccn4)CC3)cc2c1,Potency,[1],inactive
same,outcome,[2],inactive
O=[N+]([O-])c1ccc(CNc2nc(NCc3cccc(C(F)(F)F)c3)nc3nc[nH]c23)cc1,Potency,[1],inactive
same,outcome,[2],inactive
CNCC[C@H](Oc1ccc(C(F)(F)F)cc1)c1ccccc1,Potency,[1],inactive
same,outcome,[2],inactive
O=C(CCc1ccncc1)NNC(=O)N1Cc2ccccc2Oc2ccc(Cl)cc21,Potency,[1],inactive
same,outcome,[2],inactive
O=C1NCc2c1c1c3ccccc3[nH]c1c1[nH]c3ccccc3c21,Potency,[1],7.94 µM (active)
same,outcome,[2],inactive
CN1CC(=O)N/C1=N/C(=O)Nc1cccc(Cl)c1,Potency,[1],inactive
same,Potency,[3],inactive
same,outcome,[2],inactive
same,Potency,[4],inactive
same,Potency,[5],inactive
Brc1cc2c(cc1[C@H]1Nc3ccccc3[C@H]3C=CC[C@H]31)OCO2,Potency,[1],inactive
same,outcome,[2],inactive
CCNC(=O)[C@H]1O[C@@H](n2cnc3c(N)nc(NCCc4ccc(CCC(=O)O)cc4)nc32)[C@H](O)C1O (stereo partly specified),Potency,[1],inactive
same,outcome,[2],inactive
CC(C)(NS(=O)(=O)c1ccc(Oc2ccc(F)cc2)cc1)C(=O)NO,Potency,[1],inactive
same,outcome,[2],inactive
COc1ccc(C(=O)/C(Cc2cc(OC)c(OC)c(OC)c2)=C(\C(=O)O)c2ccc3c(c2)OCO3)cc1,Potency,[1],14.1 µM (active)
same,outcome,[2],inactive
CC[C@H]1OC(=O)[C@H](C)C(O[C@H]2C[C@@](C)(OC)[C@@H](O)[C@H](C)O2)[C@H](C)[C@@H](OC2O[C@H](C)C[C@H](N(C)C)[C@H]2O)[C@](C)(O)C[C@@H](C)CN(C)[C@H](C)[C@@H](O)[C@]1(C)O (stereo partly specified),Potency,[1],inactive
same,outcome,[2],inactive
CC(C)c1cccc(C(C)C)c1N1C(=O)c2ccc(O)cc2C1=O,Potency,[1],inactive
same,outcome,[2],inactive
O=C(O)c1cc(O)c(O)c(O)c1,outcome,[6],inactive
same,Potency,[7],inactive
same,outcome,[8],inactive
same,Potency,[4],inactive
CCOC(=O)C1=C(C)NC(C)=C(C(=O)OCC)C1c1c(F)c(F)c(F)c(F)c1F,Potency,[1],20 µM (active)
same,outcome,[2],inactive
S=c1[nH]c(-c2ccccc2)cn1-c1ccccc1,Potency,[1],inactive
same,outcome,[2],inactive
Cn1c(=O)c(-c2c(Cl)cccc2Cl)cc2cnc(Nc3ccc(N4CCOCC4)cc3)nc21,Potency,[1],0.631 µM (active)
same,outcome,[2],inactive
CCCCCCCCCCCCCCCCCCN(CCCCCCCCCCCCCCCCCC)CCCN(CCO)CCO,Potency,[1],inactive
same,outcome,[2],inactive
CN[C@H](CC(C)C)C(=O)N[C@H]1C(=O)N[C@@H](CC(N)=O)C(=O)N[C@H]2C(=O)N[C@H]3C(=O)N[C@H](C(=O)N[C@H](C(=O)O)c4cc(O)cc(O)c4-c4cc3ccc4O)[C@H](O)c3ccc(c(Cl)c3)Oc3cc2cc(c3O[C@@H]2O[C@H](CO)[C@@H](O)[C@H](O)[C@H]2O[C@H]2C[C@](C)(N)[C@H](O)[C@H](C)O2)Oc2ccc(cc2Cl)[C@H]1O,Potency,[1],inactive
same,outcome,[2],inactive
CCC1C(=O)OCC1Cc1cncn1C (stereo unspecified),Potency,[1],inactive
same,Potency,[3],inactive
same,outcome,[2],inactive
same,Potency,[4],inactive
same,outcome,[9],inactive
same,Potency,[5],inactive
